Among all 350,000 compounds or so, about 2,700 (0.77%) were called active. This is one part of a sample in which actives are shown more often than they occur. Values without a mark were called inactive.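 The calls were made as follows: active = inhibition reaching at least a set limit at 20 µM in the primary screen (cut at about 59% in these data); inactive = the rest.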
Tested on: glucose-6-phosphate dehydrogenase-6-phosphogluconolactonase (Plasmodium falciparum 3D7)
Assay: PfG6PD enzyme inhibitors, primary screen, biochemical, fluorescence intensity, uHTS (AID 504690);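 also: 0% = DMSO wells with substrate and 100% = DMSO wells lacking glucose-6-phosphate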
Settings: PfGluPho enzyme, NADPH resazurin-diaphorase fluorescence; at 20 µM; hits give high values

Going from `CCOC(=O)[C@@H]1[C@H]2COc3ccc(Br)cc3[C@H]2N2C(=O)N(c3ccc(Cl)cc3)C(=O)[C@@]12C` to `CCOc1[nH]n(-c2ccc(Cl)cc2)c(=O)c1C=Nc1ccc(O)cc1`, the inhibition falls from 9.82% to -1.23%.

Compared with `COc1cccc(N2CCN(c3ccc4nnc(CCC(=O)N5CCN(C)CC5)n4n3)CC2)c1`, `CN1CCN(c2ccc(NC(=O)c3cc(Cl)c4c(c3)OCCO4)cc2)CC1` is lower in inhibition: 6.62% for the first, -0.01% for the second.

First: COC(=O)c1sc(N2CCN(Cc3ccccc3)CC2)nc1N
Second: N#Cc1c(N)sc2c1CCN(C(=O)OCc1ccccc1)C2
The inhibition of the first is lower: -11.2% for the first, 42.3% for the second.

Compared with `Cc1ccc(-n2c(N)c(C(=O)N3CCOCC3)sc2=S)c(C)c1`, `COc1ccc2oc(=O)cc(CN3CCOCC3)c2c1` is lower in inhibition: -1.21% for the first, -5.99% for the second.

Compared with `O=C(c1ccc(S(=O)(=O)N2CCCC2)cc1)N1CCN(c2ccccc2F)CC1`, `Cc1ccc(S(=O)(=O)N2CCCCC2)cc1C(=O)N1CCN(CCO)CC1` is lower in inhibition: 7.54% for the first, -1.65% for the second.

Going from `COCCOC(=O)c1sc(=S)n(CCOC)c1N` to `COCCNC(=O)CSc1nc(N)c(NC(=O)c2ccco2)c(=O)[nH]1`, the inhibition falls from 25.1% to 3.96%.

First: O=C(OCc1ccccc1)N1CCC2CC1c1ccc(-c3ccc4c(c3)OCO4)cc12 (stereo not given)
Second: O=[N+]([O-])c1ccc(COc2ccccc2CN2CCOCC2)cc1
The inhibition of the first is lower: 2.75% for the first, 36.1% for the second.

Compared with `O=C(Cc1ccsc1)N1CCN(S(=O)(=O)c2cc(C(F)(F)F)cc(C(F)(F)F)c2)CC1`, `O=C(O)C1CCCCC1C(=O)N1CCN(S(=O)(=O)c2ccc(F)cc2)CC1` (stereo not given) is lower in inhibition: 9.01% for the first, -3.01% for the second.

First: Cc1cccc(N2C(=O)N3[C@H](c4ccc(F)cc4)[C@@H]4C(=O)N(C5CCCCC5)C(=O)[C@@H]4[C@]3(Cc3ccccc3)C2=O)c1
Second: O=C1OC[C@@H]2CCCN2C(=O)[C@H](CC(=O)N(CCO)Cc2ccccc2)C/C=C\CC[C@@H]1Cc1ccc(F)cc1
The inhibition of the first is lower: -21.6% for the first, -6.25% for the second.

First: COc1ccccc1Cn1c(C)nnc1-c1cnn(C)c1N
Second: CCc1nnc(NC(=O)CSc2nc3c(c(=O)n2-c2ccccc2OC)SCC3)s1
The inhibition of the first is lower: -9.47% for the first, 43% for the second.

Compared with `Cc1cc(C)c2c(c1)c(C)cc1nnc(SCC(=O)NCc3ccco3)n12`, `Cc1ccc(-c2cc(C(=O)NCc3cn(C)nc3C)c3cc(Br)ccc3n2)cc1` is lower in inhibition: 46.3% for the first, 3.11% for the second.

First: Cc1ccc(OCCNC(=O)CNC(=O)c2ccc(C)c(C)c2)cc1
Second: Cc1ccc(NC(=O)OCCNC(=O)c2ccncc2)cc1
The inhibition of the first is lower: -19.6% for the first, -14.7% for the second.

Compared with `CNN/C(N=Cc1ccc([N+](=O)[O-])s1)=N\S(=O)(=O)c1cc(C)c(Cl)cc1SCc1ccccc1`, `Cc1ccc(Cc2c(-c3ccccc3)nc3ccc(Cl)cn23)cc1` is higher in inhibition: 5.23% for the first, 37.4% for the second.

Compared with `Cc1ccc(NC(=O)C2CCC(C(C)(C)C)CC2)cc1S(=O)(=O)N1CCOCC1` (stereo not given), `COc1ccc(C(=O)OC(C)C(=O)NC2CCCC2)cc1S(=O)(=O)N1CCOCC1` (stereo not given) is lower in inhibition: 30.1% for the first, -8.93% for the second.

Compared with `O=C1CCC(C(=O)OCC(=O)Nc2ccc(OC(F)F)cc2)=NN1`, `CN(C)C(=O)c1ccc(NC(=O)COC(=O)c2cc3c(s2)CCCCC3)cc1` is lower in inhibition: 3.76% for the first, -5.04% for the second.

Going from `Cc1cc(N=Nc2ccc3ccccc3c2)ccc1O` to `COc1ccc(Nc2ccc3ccccc3c2)cc1`, the inhibition rises from 0.29% to 53.2%.

First: CCn1nnc2cc(C(=O)Nc3ccc(C(=O)OC(C)C)cc3)ccc21
Second: COc1cccc(NC(=O)Nc2ccc(F)cc2)c1
The inhibition of the first is lower: 22.8% for the first, 30.6% for the second.

Compared with `COc1cccc(C(CC(=O)NCCN2CCOCC2)NS(=O)(=O)c2ccc(C)cc2)c1OC` (stereo not given), `COc1ccc(COC(=O)c2ccc(Cl)c(S(=O)(=O)N3CCOCC3)c2)cc1F` is higher in inhibition: 11% for the first, 20.9% for the second.

First: CC(=O)c1ccc(NC(=O)C2CCCN2S(=O)(=O)c2cccs2)cc1 (stereo not given)
Second: CC(C)(C)c1ccc(C(=O)N2CCN(CCNC(=O)C(=O)Nc3ccc(F)cc3)CC2)cc1
The inhibition of the first is higher: 14.3% for the first, 0.45% for the second.

Going from `COc1ccc(Nc2ncnc3sc(C)cc23)cc1` to `COc1ccc(N2CCN(S(=O)(=O)c3cc(Br)cnc3N)CC2)cc1`, the inhibition falls from 4.18% to -12.2%.

First: O=C(NC1CCCC1)C(c1ccc(N2CCOCC2)cc1)N(C(=O)c1ccco1)c1ccccc1F (stereo not given)
Second: O=C(CCN1C(=O)COc2ccccc21)NCCCN1CCN(c2ccc(F)cc2)CC1
The inhibition of the first is higher: 1.31% for the first, -3.8% for the second.

Compared with `Cc1ccc2c(c1)N(CC(=O)NCC1CCCO1)C(=O)CO2` (stereo not given), `O=C(NCC1CCCO1)c1cc2c(s1)CCCC2` (stereo not given) is higher in inhibition: 0.68% for the first, 14% for the second.

First: FC(F)(F)c1cccc(-c2cc3ccccc3nc2N2CCCC2)c1
Second: Cc1nc(=O)c(-c2ccccc2)c(C)n1-c1ccc(Br)cc1
The inhibition of the first is higher: 13.8% for the first, -0.2% for the second.

Compared with `O=C(CNS(=O)(=O)c1ccc(Br)s1)N1CCN(C(=O)c2ccco2)CC1`, `CCOC(=O)N1CCN(C(=O)c2ccc3c(=O)n(CCc4ccc(OC)c(OC)c4)c(=O)[nH]c3c2)CC1` is higher in inhibition: -12.2% for the first, 0.32% for the second.

First: NC(=O)c1cc(-c2cccnc2)nc2ccc(Br)cc12
Second: CC(=O)Nc1ccc(-c2cn3cccnc3n2)cc1
The inhibition of the first is higher: 14.2% for the first, 2.85% for the second.

Going from `Cc1ccc(CSCCNC(=O)CN(c2ccc(F)cc2)S(C)(=O)=O)cc1` to `Cc1ccc(Cc2c(-c3ccc(C)cc3)nc3c4ccccc4ccn23)cc1`, the inhibition rises from -11.7% to 31.4%.

Going from `NC(=O)C1=C[C@@H](c2ccc3c(c2)OCO3)C[C@@H](OCCCCO)O1` to `NC(=O)CN1CCCC1c1ccc2c(c1)OCCO2` (stereo not given), the inhibition falls from 17.6% to 7.24%.

Going from `CC1(c2ccc3ccccc3c2)NC(=O)NC1=O` (stereo not given) to `CS(=O)(=O)Nc1cccc(-c2cn3ccccc3n2)c1`, the inhibition falls from 18.9% to -10.9%.

First: Cc1ccc(C=O)c([B-](F)(F)F)c1
Second: Cc1ccc(-c2cc(N)on2)cc1
The inhibition of the first is lower: -13.1% for the first, 8.69% for the second.

Compared with `COC(=O)C1(CCSC)NC(c2ccc(OC)cc2OC)C2C(=O)N(c3cccc(C(C)=O)c3)C(=O)C21` (stereo not given), `COc1cc2c(C(=O)N(C)c3cc(Cl)ccc3OC)cn(C)c(=O)c2cc1OC` is lower in inhibition: -2.47% for the first, -11.9% for the second.

First: Cc1cc(C)n2nc(CNS(=O)(=O)c3c(F)c(F)c(F)c(F)c3F)nc2n1
Second: Fc1cccc(CSc2nnc3ccc(-c4ccncc4)nn23)c1
The inhibition of the first is lower: -12.8% for the first, 1.54% for the second.

Compared with `O=C(c1[nH]ncc1-c1ccc(Cl)cc1)C1CO1` (stereo not given), `NC1=CC(=O)C(=O)c2cccnc21` is higher in inhibition: 2.19% for the first, 51.8% for the second.

First: CCN(CC)c1ccc(C(=O)c2cnc(/N=C/N(C)C)s2)cc1
Second: CCCCN1CC(C)(C)[C@H](CC(=O)Nc2ccc(Br)cc2)C1=O
The inhibition of the first is lower: 11.6% for the first, 21.2% for the second.

Going from `CCOC(=O)C1CCCN(CCSc2ccc(C)cc2)C1` (stereo not given) to `COc1ccc(CN2CCCC(C(=O)N3CCCCC3)C2)cc1` (stereo not given), the inhibition rises from -1.97% to 0.72%.

Compared with `CC(C)C[C@H](NC(=O)N1CCn2c1nc1ccccc12)C(=O)NC1CC1`, `COc1ccc(C(C)NC(=O)C2CCCC2)cc1` (stereo not given) is lower in inhibition: -6.34% for the first, -12.4% for the second.

Going from `COC(=O)c1ccc(N2CCOCC2)c(NC(=O)c2ccc3c(c2)OCCO3)c1` to `COc1ccccc1C(=O)N/C(=C/c1ccco1)C(=O)Nc1ccc(C(=O)O)cc1`, the inhibition falls from 9.1% to 7.16%.

First: O=C(NCc1cccc(CNC(=O)Nc2cccc(O)c2)c1)Nc1cccc(O)c1
Second: COCC(C)NC(=O)CSc1nc2nn(-c3ccccc3)c(=O)c-2c2n1CCCCC2 (stereo not given)
The inhibition of the first is higher: 11% for the first, -8.52% for the second.

Going from `CC1CCCC(N2CCN(C(=O)c3ccc(F)cc3)CC2)C1` (stereo not given) to `CC(Oc1ccc(F)cc1)C(=O)N1CCN(c2ncccn2)CC1` (stereo not given), the inhibition falls from 12.6% to 8.63%.

For `COC(=O)c1sc(=S)n(-c2ccccc2)c1N`, the inhibition was 65.1% (active).
`Cc1cccc(-n2c(N)c(C(=O)N3CCN(C)CC3)sc2=S)c1` was tested, and the inhibition was 79.6% (active).
For `N#Cc1ccccc1-n1c(N)c(C(=O)N2CCCC2)sc1=S`, the inhibition was 60% (active).
`O=[N+]([O-])c1ccc(C=Nc2ccc(Cl)cc2Cl)s1` was tested, and the inhibition was 76.4% (active).
With `Oc1ccc(N=Cc2c(O)ccc3ccccc23)cc1` the inhibition was 62.9% (active).
For `CSc1n[nH]c(=S)n1N`, the inhibition was 65.2% (active).
`COc1ccc(Nc2cc(Sc3ccc(OC)cc3)ncn2)cc1` was tested, and the inhibition was 77.5% (active).
In the case of `Cc1ccc2nc(-c3cccc(Br)c3)cc(C(=O)Nn3cnnc3)c2c1`, the inhibition is reported as 59.4% (active).
`O=C(Nc1ccc(F)cc1)c1cc2c(s1)CCCC2` was tested, and the inhibition was 75.7% (active).
In the case of `CN1c2ccc(C=O)c3c(C=O)ccc(c23)N(C)C1(C)C`, the inhibition is reported as 69.6% (active).
For `Cc1ccc(-c2nc3ccc(Cl)cn3c2Cc2ccccc2)cc1`, the inhibition was 87.1% (active).
With `Nc1ccccc1SC(C[N+](=O)[O-])c1ccccc1` (stereo not given) the inhibition was 79.5% (active).
For `Oc1c(CN2CCOCC2)ccc(CN2CCOCC2)c1O`, the inhibition was 91.2% (active).
For `Cc1coc2c(O)cc3c(c12)OC1(N2CCCCC2)C(=O)NCCCC31` (stereo not given), the inhibition was 101% (active).
In the case of `CN1CCN(c2ccc(NC(=O)c3ccc4c(c3)OCCO4)cc2Cl)CC1`, the inhibition is reported as 68.3% (active).
For `COc1cccc(NC(=O)NCc2ccc(F)cc2)c1`, the inhibition was 75.8% (active).
For `Cc1ccc(-c2cn3cc(C)ccc3n2)cc1`, the inhibition was 104% (active).
For `Cc1ccc2nc(-c3ccc(Br)cc3)cn2c1`, the inhibition was 91.8% (active).
In the case of `COCCNC(=O)Nc1ccc2nc(-c3ccco3)c(-c3ccco3)nc2c1`, the inhibition is reported as 66.8% (active).

From PubChem BioAssay AID504690 (Sanford-Burnham Center for Chemical Genomics, 2011)
